{"source": "the supplement of paper PMC13380429", "note": "A number with no mark means an inactive call.", "data": [{"test_system": "Vero E6 infected with SARS-CoV-2", "assay": "inhibition of SARS-CoV-2 cytopathic effect; higher = more antiviral protection, active = above 15", "conditions": "10000 nM; 48 h", "units": {"inhibition of SARS-CoV-2 cytopathic effect": "%"}, "values": [{"compound": "FC(F)(F)c1ccc(CNc2ccc(Cc3c[nH]c4ncc(Cl)cc34)cn2)cn1", "note": "[pexidartinib]", "inhibition of SARS-CoV-2 cytopathic effect": 11.6}, {"compound": "CNC(=O)c1cc2c(cn1)[nH]c1ccccc12", "inhibition of SARS-CoV-2 cytopathic effect": 1.58}, {"compound": "O=C(Nc1ccc([N+](=O)[O-])cc1Cl)c1cc(Cl)ccc1O", "note": "[niclosamide]", "inhibition of SARS-CoV-2 cytopathic effect": 4.29}, {"compound": "CS(=O)(=O)c1cc(F)cc2c3c(n(Cc4ccc(Cl)cc4)c12)[C@@H](CC(=O)O)CC3", "note": "[laropiprant]", "inhibition of SARS-CoV-2 cytopathic effect": 2.04}]}]}
